# Out of some 360,000 compounds screened, about 3,700 (1%) were called active. Not shown: some 2% with an inconclusive outcome. This is one part of a sample in which actives are shown more often than they occur.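 How the source made its calls: active means normalized GFP-positive differentiation at or above the plate's own cutoff, the solvent-only control mean plus 3 SD; inconclusive means no clear call, values can overlap the other calls; inactive means the rest.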
# Test: HoxA9-arrested leukemia cell differentiation promoters – flow cytometry, MLPCN library, primary screen (AID 624256);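 on GFP+ MAC1+ double positive: cells exposed to compound for four days before flow analysis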;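 on normalized GFP-positive differentiation: cells exposed to compound for four days before flow analysis; 0% = DMSO wells and 100% = fulvestrant positive control at 5 µM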
# Conditions: ER-HoxA9 myeloid progenitors, lysozyme-GFP differentiation, at 10 µM; GFP+ MAC1+ double positive: measured here: differentiation confirmed by MAC1 staining, stronger effect = higher value; normalized GFP-positive differentiation: stronger effect = higher value
Compound,GFP+ MAC1+ double positive [%],normalized GFP-positive differentiation,outcome
CC1(C(=O)OCC(=O)Nc2ncc(Cl)cc2Cl)CC1(Cl)Cl (stereo not drawn),0.3,–,inactive
CCOC(=O)CSc1nnc(CNC(=O)c2cccs2)n1-c1ccccc1,1.4,–,inactive
c1ccc2c(c1)nnn2-c1ccncc1,0.8,–,inactive
COc1ccc(OC)c(CN2C(=O)CCC2(C)c2nnnn2Cc2ccccc2)c1 (stereo not drawn),0.7,–,inactive
O=C(NCC(O)c1nc2ccccc2[nH]1)c1ccc(Br)cc1 (stereo not drawn),0.9,–,inactive
O=C(NNC(=S)NCc1ccco1)C(c1ccccc1)c1ccccc1,5.5,175% (active),–
COC(=O)[C@@]12C[C@@H](CC(=O)NCCCCc3ccccc3)C(=O)N(CCc3ccc(OC)c(OC)c3)C1=CCC(C)(C)C2,1.6,–,inactive
C[C@@H]1CC2=C(C(=O)OC(C)(C)O2)[C@@H](C2CC2)O1,0.7,–,inactive
OC(c1cc(Cl)cc(Cl)c1)c1ncc(-c2ccccc2C(F)(F)F)[nH]1 (stereo not drawn),1.7,–,inactive
Cc1ccc(-n2c(SCC(=O)Nc3ncc(Cl)cc3Cl)nc3ccccc32)cc1,11.5,162% (active),–
Cc1ccc(S(=O)(=O)NCCNC(C)c2ccc(Br)cc2)cc1 (stereo not drawn),1,–,inactive
CCN(CC)S(=O)(=O)c1ccc(N2CCCC2)c(NC(=O)c2ccc([N+](=O)[O-])o2)c1,5.1,56% (active),–
CNc1nc(=O)n(C2CCCO2)cc1C (stereo not drawn),23.7,172% (active),–
CC(C)C[C@@H]1Cc2[nH][nH]c(=O)c2[C@H](CCc2ccccc2)O1,0.9,–,inactive
Cc1ccc2nc(NC(=O)C3CSC4(C)CCC(=O)N34)sc2c1 (stereo not drawn),1.7,–,inactive
Cc1cc(NC(=O)CSc2nc3c(cc2C#N)CCCCC3)no1,0,–,inactive
N#C/C(=C/c1ccc(N2CCCCC2)o1)C(=O)NCCc1c[nH]c2ccccc12,3.1,118% (active),–
CCOC(=O)C1=C(CN2CCc3ccccc32)NC(=O)NC1c1ccc(Cl)cc1 (stereo not drawn),3.7,–,inactive
COc1ccc([C@H]2CC(=O)C[C@@H](CCn3cc(CC4CCCC4)nn3)O2)cc1,0.4,–,inactive
Cc1[nH]c2ccccc2c1C(=O)c1cc([C@H](NC(=O)OC(C)(C)C)C(C)C)sc1N,1,–,inactive
CCCCCCCCN1C(=O)[C@H](CC(=O)NCC23CC4CC(CC(C4)C2)C3)C[C@@]2(C(=O)OC)CCCCC=C12,1,–,inactive
c1ccc2c(CCN3CCNC[C@H]3Cc3cccc4ccccc34)cccc2c1,6,–,inactive
CCC(=O)c1ccc(OCC(=O)OCC(=O)NC2CCCCCC2)cc1,1.4,–,inactive
Cc1ccc(NC(=O)C(C)OC(=O)Cc2c[nH]c3ccccc23)cc1S(=O)(=O)N1CCOCC1 (stereo not drawn),1,9.47% (active),–
COC(=O)c1ccc2nc(C3CCCCC3)c(Cc3cccc(F)c3)n2c1,0.7,–,inactive
O=C1Nc2ccccc2NC(c2ccc3c(c2)OCO3)=C1N(Cc1ccc(F)cc1)C(=O)c1ccco1,0.3,–,inactive
O=S1(=O)CC(N2CCC(Cc3ccccc3)CC2)CN1Cc1ccccc1 (stereo not drawn),1.3,–,inactive

Compound,GFP+ MAC1+ double positive [%],normalized GFP-positive differentiation,outcome
CCC(C(=O)NCc1ccccc1)n1c(Cc2cc(F)cc(F)c2)nc2ccccc21 (stereo not drawn),2,–,inactive
CCc1ccc(NC(=O)C(=O)NNC(=O)c2cccs2)cc1,1.8,–,inactive
Cc1ccc(NC(=O)c2ccc(S(=O)(=O)NCC3CCCO3)cc2)cc1C (stereo not drawn),0.8,–,inactive
Cc1ccccc1Nc1c([N+](=O)[O-])ccc2nonc12,0.6,–,inactive
O=C(NCc1ccccc1Cl)C(=O)NCC1CCCN1S(=O)(=O)c1cccs1 (stereo not drawn),0.7,–,inactive
CO[C@@H]1CN(C)C(=O)c2cc(NC(=O)C3CC3)ccc2OC[C@H](C)N(C(=O)CN2CCOCC2)C[C@@H]1C,1.2,–,inactive
O=C(CN1C(=O)CSC1=O)N1CCCC(Nc2ccc(F)cc2)C1 (stereo not drawn),0.7,–,inactive
COc1ccc(N(CC(=O)N2CCCCCC2)S(=O)(=O)c2ccccc2)cc1,2.2,–,inactive
Cc1ccc(S(=O)(=O)N(C)c2nc3ccccc3n3c(C(C)C)nnc23)cc1,2,94.1% (active),–
O=C(COC(=O)c1ccc(O)cc1O)NC(=O)c1ccccc1,0,–,inactive
Cc1cc(C)c2nc3nc(C)cc(C)c3c(N)c2c1,2.1,151% (active),–
CCCCN(CC)CCNC(=O)c1[nH]c(C)c(C(C)=O)c1C,2.2,13.8% (active),–
Cc1cccc(C)c1-n1nnnc1C(CCc1ccccc1)N1CCN(C/C=C/c2ccccc2)CC1 (stereo not drawn),1.8,–,inactive
COc1ccc(/C=C2\SC(=S)N(CCC(=O)N3CCOCC3)C2=O)cc1OC,0.9,–,inactive
O=C(NCc1cccnc1)c1cc(C2CCCN(C(=O)C3CCCCC3)C2)on1 (stereo not drawn),0.6,–,inactive
O=C(Nc1cccc2cccnc12)c1ccc2sc([C@H]3C[C@H](O)[C@@H](CO)O3)nc2c1,0.8,–,inactive
Cc1ccc2nc(-c3ccco3)c(Cc3cccc(Cl)c3)n2c1,0.9,–,inactive
C=CCC[C@@H](CCCCC)OC(=O)/C=C/[C@@H](O)[C@H](O)C[C@H](O)CC=C,0.4,–,inactive
CCCCNC(=O)C[C@@H]1C[C@@]2(C(=O)OC)CC(C)(C)CC=C2N(Cc2ccco2)C1=O,2.1,–,inactive
CCc1nc2c(OCCOc3ccc(F)cc3)cccn2c1N(C)C(=O)c1ccccc1F,0.6,–,inactive
COc1ccc2nc(N3C(=O)C(O)=C(C(=O)c4ccco4)C3c3ccco3)sc2c1 (stereo not drawn),0.8,–,inactive
CCC(=O)c1ccc(OCC(=O)OCC(=O)N2CCc3ccccc3C2)cc1,0.4,6.6% (active),–
NC(Cc1ccc(F)cc1)c1csc(Nc2nncc3ccccc23)n1 (stereo not drawn),0.8,–,inactive
CCCCc1c(-c2ccc(Br)cc2)ncn1CCc1ccccc1OC,2.9,–,inactive
O=C(Cc1ccccc1)Nc1ccc(C(=O)Nc2ccccc2C(=O)O)cc1,1.7,–,inactive
C[C@H]([C@@H](O)[C@@H](O)[C@@H](C)C(C)(C)C)[C@H]1CC[C@H]2C3CC[C@H]4C[C@H](OS(=O)(=O)O)[C@@H](OS(=O)(=O)O)C[C@]4(C)[C@H]3CC[C@]12C (stereo partly drawn),3.3,–,inactive
CCCCC[C@@H]1C=C(C(=O)OCC)[C@H](c2ccccc2)N1S(=O)(=O)c1ccc(C)cc1,0.5,–,inactive

# From PubChem BioAssay AID624256 (NMMLSC, 2012)
